CYP2C9 inhib – inhibitors of human CYP2C9; P11712; CYP2C9 Supersomes, luciferin-H conversion, luminescence; inhibition, % at 5 µM; 96,000 compounds, 20% hits; AID 777;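 active = blocking of liver enzyme CYP2C9 beyond about 50% at 5 µM, limit read from the data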
CYP2C9 activ – activators of human CYP2C9; recombinant CYP2C9, luciferin-H conversion, luminescence; hits give high values; factor 1 = untreated enzyme, 0 = blocked; activation factor at 5 µM; 96,000 compounds, 1.4% hits; AID 1024;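 active = activation factor of 2 or more for CYP2C9 at a 5 µM dose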;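 note: 0 = sulfaphenazole-blocked wells and 1 = vehicle-only wells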
CYP2C19 inh – inhibitors of human CYP2C19. P33261. 96,000 compounds, 21% hits. CYP2C19 Supersomes, luciferin-H EGE luminescence, 30 min. inhibition, % at 5 µM;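 active = CYP2C19 inhibition above a set limit at 5 µM in the primary screen, cut at about 50% in these data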;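 note: plate controls were negative control wells for no effect and 2.5 mM tranylcypromine positive control for full effect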
PLAP act – activators of human placental alkaline phosphatase | AID 696 | activation fold at 20 µM | P05187 | purified PLAP enzyme, luminescent substrate read-out; hits give high values | 96,000 compounds, 1.2% hits; in the data active = activation fold above about 2
Target sequence (P05187 whole entry, looked up): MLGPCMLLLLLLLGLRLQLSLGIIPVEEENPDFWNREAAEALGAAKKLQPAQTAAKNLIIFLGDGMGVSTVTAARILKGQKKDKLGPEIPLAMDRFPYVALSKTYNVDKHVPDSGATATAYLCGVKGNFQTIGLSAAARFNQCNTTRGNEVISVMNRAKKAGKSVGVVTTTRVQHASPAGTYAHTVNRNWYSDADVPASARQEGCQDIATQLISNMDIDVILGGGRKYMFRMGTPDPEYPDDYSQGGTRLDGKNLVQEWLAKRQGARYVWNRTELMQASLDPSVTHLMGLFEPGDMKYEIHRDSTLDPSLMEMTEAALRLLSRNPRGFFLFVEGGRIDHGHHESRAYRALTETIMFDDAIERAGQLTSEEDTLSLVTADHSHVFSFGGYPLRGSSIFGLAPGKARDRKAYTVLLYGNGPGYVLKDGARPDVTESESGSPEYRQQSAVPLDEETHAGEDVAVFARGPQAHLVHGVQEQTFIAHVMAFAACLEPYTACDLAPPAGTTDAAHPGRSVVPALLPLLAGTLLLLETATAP
CYP2C19 act – activators of human cytochrome P450 2C19; AID 1025; 96,000 tested, under 10 active; P33261; activation factor at 5 µM; recombinant CYP2C19, luciferin-H EGE luminescence; hits give high values; 0 = fully inhibited enzyme, 1 = untreated enzyme;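 active = activation factor of at least 2 at 5 µM in the primary screen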;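 note: 0 = wells with 2.5 mM tranylcypromine and 1 = vehicle-only wells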
Numbers without * were called inactive; . = not tested or not shown. Hits are enriched below; roughly 31% of the tested compounds scored in any of these assays.

SMILES	CYP2C9 inhib	CYP2C9 activ	CYP2C19 inh	PLAP act	CYP2C19 act
COc1cccc(OC)c1C(=O)NNC(=O)c1cccc(COc2ccc3c(c2)CCC3)c1	28	0.7	57*	2*	0.4
CCOC(=O)C1C(=O)C=C(c2ccc(Br)cc2)CC1c1ccco1 (stereo not given)	28	0.7	25	0.8	0.7
Cc1nn(CC#N)c(=O)n1-c1ccc(F)cc1	0	1	2	1.1	1
Cc1c(NC(=O)c2cnn3c2NC(c2ccco2)CC3C(F)(F)F)c(=O)n(-c2ccccc2)n1C (stereo not given)	18	0.8	-12	1.3	1.1
CCN(CC)CCNC(=O)c1c(C)n(-c2ccccc2)c2cc(Br)c(OC)cc12	27	0.7	42	1.4	0.6
COc1cc(C2CC(=O)NC(SCC(=O)Nc3ccccc3C)=C2C#N)ccc1O (stereo not given)	-15	1.2	41	1.1	0.6
CCS(=O)(=O)N1CCN(C(=O)c2ccco2)CC1	-6	1.1	10	0.9	0.9
COc1ccc(CC(NC(C)=O)C(=O)NC2CCN(C(=O)NCc3ccccc3)CC2)cc1OC (stereo not given)	8	0.9	-4	1.2	1
CN(C)c1nc(SCc2ccccc2Cl)nc2c1CCCC2	21	0.8	80*	1	0.2
CCOC(=O)N1CCC(NC(=O)c2ccc3c(c2)N(Cc2ccccc2)CCS3)CC1	92*	0.1	85*	.	0.1
O=C(Cn1nc(C(F)F)cc1C(F)F)N/N=C/c1ccc2c(c1)OCO2	2	1	10	0.9	0.9
Cc1cc(C)n(CC(=O)NCc2cc(-c3nn(C)c(=O)c4ccccc34)ccc2C)n1	55*	0.5	35	1.2	0.7
COc1ccccc1CNC(=O)C1CCN(S(=O)(=O)N2CCCCC2)CC1	-116	2.2*	19	1.3	0.8
O=C(NNC(=O)C1CCCO1)c1ccccc1Cl (stereo not given)	-32	1.3	-17	2*	1.2
CC(C)NC(=O)/C(=C/c1ccco1)c1ccccc1	3	1	-9	0.9	1.1
O=C(NCc1ccco1)c1csc2c1CCCCC2	-317	4.2*	43	1.1	0.6
CCOC(=O)N1CCN(C(=O)CN(c2ccc(Cl)c(C(F)(F)F)c2)S(C)(=O)=O)CC1	12	0.9	56*	1.6	0.4
COC(=O)c1cc(OC)c(OC)cc1NC(=O)c1ccoc1C	-5	1	-5	1	1.1
Cc1cc2ncn(S(=O)(=O)N3CCCCC3)c2cc1C	7	0.9	25	1.2	0.8
O=C(CCc1nc(-c2ccccc2F)no1)NC1CCCCCC1	28	0.7	27	0.8	0.7
CCn1c(NC(=O)c2ccc(COc3ccc(C)cc3[N+](=O)[O-])o2)nc2ccccc21	16	0.8	15	1	0.8
c1ccc(CCn2nnnc2C(c2cccs2)N2CCN(Cc3ccc4c(c3)OCO4)CC2)cc1 (stereo not given)	52*	0.5	56*	1.6	0.4
CCCCC1CCC(C(=O)Nc2ccc(S(=O)(=O)Nc3nccs3)cc2)CC1 (stereo not given)	22	0.8	-8	1.3	1.1
CC1C2C(c3ccccc3)N(C)C(=O)N(C)C2N(C)C(=O)N1C (stereo not given)	-11	1.1	-7	1	1.1
COC(=O)CN1C(=O)C(O)(CC(=O)c2ccc(C)o2)c2ccccc21 (stereo not given)	-4	1	-6	0.9	1.1
SMILES	CYP2C9 inhib	CYP2C9 activ	CYP2C19 inh	PLAP act	CYP2C19 act
Cc1cccc(NC(=S)NNC(=O)c2ccc(Br)o2)c1	56*	0.4	23	1.6	0.8
CCN1CCCC1CNC(=O)C(=O)Nc1ccccc1OC (stereo not given)	-6	1.1	-4	0.9	1
Cc1ccc(S(=O)(=O)CNC(=S)c2ccc3ccccc3c2)cc1	60*	0.4	60*	1.1	0.4
O=C1C(=O)c2c(C(=O)c3ccccc3)coc2-c2ccccc21	95*	0.1	82*	0.9	0.2
CCn1c(=O)cc(SCC(=O)Nc2ccc(OC)c(OC)c2)c2ccccc21	-102	2*	60*	1.6	0.4
CCCCn1c(-c2ccc([N+](=O)[O-])cc2)n[nH]c1=S	0	1	-5	1	1
CC1(C)CC(=O)C(C=NCCc2ccc(O)cc2)=C(O)C1	-10	1.1	-4	1	1
Cc1cc(Cl)cc(C)c1OCC(=O)O	-30	1.3	-22	1	1.2
CCOC(=O)N1CCN(C(=O)CSc2nc(-c3cccc(C)c3)ns2)CC1	69*	0.3	49	1.4	0.5
Cc1ccc2nc(C3CCN(S(=O)(=O)c4ccc5ccccc5c4)CC3)[nH]c2c1	-195	3*	38	1.7	0.6
CC(C)(C)NS(=O)(=O)c1ccc(NS(=O)(=O)c2ccc(F)cc2)cc1	93*	0.1	38	1.2	0.6
CSc1ccccc1NC(=O)c1cnc2scc(C)n2c1=O	19	0.8	7	1.2	0.9
Cc1ccc(C)c(NC(=O)c2ccc(N(C)S(C)(=O)=O)cc2)c1	51*	0.5	14	1.1	0.9
CCOC(=O)c1cnn(-c2ccccc2)c1-n1cccc1	27	0.7	55*	0.9	0.4
COc1ccc(C2CCN(Cc3cccnc3)CC2O)cc1 (stereo not given)	6	0.9	22	0.9	0.8
COC(=O)CN1C(=O)C(O)(CC(=O)c2ccccc2)c2ccccc21 (stereo not given)	13	0.9	51*	0.9	0.5
CC(C)(C)C(=O)N=C1SC2CS(=O)(=O)CC2N1c1ccc2c(c1)OCO2 (stereo not given)	63*	0.4	57*	1.4	0.4
CCOC(=O)Cc1csc(NC(=O)CSc2ncnc3c2cnn3-c2ccccc2Cl)n1	90*	0.1	70*	1.5	0.3
CC1CCN(c2nc(-c3ccco3)c3c(c2C#N)CC(C)(C)OC3)CC1	56*	0.4	-11	1.5	1.1
CC1=C(C#N)C2C(/C1=N/O)C2(C)C (stereo not given)	20	0.8	24	1	0.8
CC1(C)Cc2c(c(-c3ccccc3)[nH]c(=O)c2C#N)CO1	-8	1.1	55*	1	0.4
Cc1ccc(N2C=Nc3ccc(C)c4nc(C)cc2c34)cc1	86*	0.1	68*	1.3	0.3
COCCOC(=O)c1[nH]c2c(c1C)C(=O)CC(c1ccc(N(C)C)cc1)C2 (stereo not given)	93*	0.1	88*	1.3	0.1
Cc1nc(C(F)(F)F)c(C(=O)NC(=O)Nc2ccccc2)s1	18	0.8	21	1.1	0.8
c1ccc2c(c1)oc1c(NCCCn3ccnc3)ncnc12	92*	0.1	80*	1	0.2
COc1ccc(O)c(-c2[nH]ncc2C(=O)c2ccccc2C)c1	87*	0.1	90*	.	0.1
COc1cccc(NC(=O)CN2C(=O)C3(OCCCO3)c3ccccc32)c1	43	0.6	42	1	0.6
Cc1cccc(OCc2nc(C#N)c(NCc3ccc4c(c3)OCO4)o2)c1	97*	0	99*	1.1	0

Compound activity: PubChem, Sanford-Burnham Center for Chemical Genomics
